The list is not random: actives were taken first. Their share in the collection is about 6.2%.
ATXN2 expr inh – Primary qHTS for Inhibitors of ATXN expression; HEK-293 ATXN2-luciferase reporter, luminescence, 24 h; Potency, µM (top dose mostly 57 µM), for the others: at the top dose activity change, negative = inhibition, hits mostly inhibitors; actives 0.72% (n = 360,000); AID 1745845, 2022; also: % is scaled to controls: 0 for no effect and ±100 for the full control effect; nearly all actives have a fitted effect of over 55% in size
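qHTS (up to 57 uM final) was run with 24 h compound exposure of reporter cells at 37 °C. Each well was multiplexed: SteadyGlo luminescence measured ATXN2-luciferase expression after a fluorogenic Gly-Phe-AFC viability readout (25 uM final).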
HT1080 IDH1KD tx – qHTS for induction of synthetic lethality in tumor cells producing 2HG: qHTS for the HT-1080-IDH1KD cell line. HT-1080 IDH1 knockdown viability, ATP luminescence, 48 h. Potency, µM (titrated, usually from 46.1 µM), for inactives: at the highest dose activity, negative = toxicity, hits mostly cytotoxic. actives 2% (n = 360,000);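 also: 0% = DMSO wells and -100% = cell-free medium wells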
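In this qHTS, HT-1080 cells depleted of IDH1 are exposed for 48 h at 37 °C to compound titrations. Toxicity is scored from CellTiter-Glo luminescence, with DMSO as full viability and medium alone as none.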
HT1080NT lethal – qHTS for induction of synthetic lethality in tumor cells producing 2HG: qHTS for the HT-1080-NT fibrosarcoma cell line; HT-1080-NT fibrosarcoma viability, CellTiter-Glo ATP luminescence, 48 h; Potency, µM (series often up to 46.1 µM), for inactives: top-dose activity, negative = less viability, actives largely listed as cytotoxic; actives 1.6% (n = 360,000);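 also: NT is the 2HG producing partner of a matched IDH1 knockdown line; 0% = DMSO-treated cells and -100% = media-only wells without cells; nearly all actives have a fitted effect of over 55% in size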
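Viability by CellTiter-Glo luminescence after 48 h compound exposure at 37C of HT-1080-NT cells (750/well, RPMI, 5% FBS). % activity scaled between DMSO wells and medium-only wells, then curve-fitted and categorized by curve class.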
KB-V1 MDR tox – qHTS assay for MDR1-selective chemotherapeutics: Primary screen using the drug-selected MDR subline cells KB-V1; KB-V1 MDR cells viability, CellTiter-Glo, 72 h; Potency, µM (top dose mostly 46.1 µM), hits mostly cytotoxic; actives 3.4% (n = 400,000); AID 1347076, 2019; also: % is scaled to controls: 0 for no effect and ±100 for the full control effect; nearly all actives have a fitted effect of over 60% in size
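Cytotoxicity via CellTiter-Glo luminescence after 72 h compound exposure at 37 degrees C. Cells: drug-selected KB-V1 line, DMEM phenol-red free plus 10% FBS. Compounds tested at multiple concentrations; normalized data fitted to concentration-effect curves.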
S2 tox – Viability Counterscreen for Primary qHTS for Inhibitors of ATXN expression. S2 cells (HEK-293 line with an ATXN2-luciferase reporter) viability, CellTiter-Fluor protease fluorescence, 24 h. Potency, µM (titrated, usually from 56.7 µM), actives largely listed as cytotoxic. actives 0.49% (n = 400,000). AID 651635, 2014; also: nearly all actives have a fitted effect of over 40% in size
KB-3-1 cytotox – qHTS assay for MDR1-selective chemotherapeutics: Primary screen using the parental adenocarcinoma cell KB-3-1; Potency, µM (top dose mostly 46.1 µM), usual class: cytotoxic; AID 1347075, 2019; KB-3-1 viability, CellTiter-Glo ATP luminescence, 72 h; actives 1.4% (n = 400,000); also: % is scaled to controls: 0 for no effect and ±100 for the full control effect; nearly all actives have a fitted effect of over 60% in size
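Cytotoxicity measured as CellTiter-Glo luminescence after 72 h at 37 C. Compound titrations were pinned onto drug-naive KB-3-1 parental adenocarcinoma cells grown in DMEM with 10% FBS, and normalized data fitted to concentration-response curves.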
The depositor's hits bear a star; i = inactive; ? = inconclusive; · = not tested or not shown; [ ] = remark or other dose. Calls follow the shape of the dose curve; as a rule, active = well fitted curve in the direction sought with a large enough effect; inconclusive = small, poorly fitted or top-dose-only effect, or another doubt; inactive = no such curve, though single readings can be large; an effect the other way counts as inactive or inconclusive. Potency is read from the fitted curve at half-maximal effect.

SMILES	ATXN2 expr inh	HT1080 IDH1KD tx	HT1080NT lethal	KB-V1 MDR tox	S2 tox	KB-3-1 cytotox
Cc1ccc(NC(=O)CSc2nc3ccccc3c(=O)n2CCCC(=O)NCCCN2CCOCC2)cc1C	-18.9%	?	16.4µM*	i	i	i
CCCCC/C=C\CCC(=O)N[C@H]1[C@H](Oc2c3cc4cc2Oc2ccc(cc2Cl)[C@@H](O[C@@H]2O[C@H](CO)[C@@H](O)[C@H](O)[C@H]2NC(C)=O)[C@@H]2NC(=O)[C@H](NC(=O)[C@@H]4NC(=O)[C@H]4NC(=O)[C@@H](Cc5ccc(c(Cl)c5)O3)NC(=O)[C@H](N)c3ccc(O)c(c3)Oc3cc(O)cc4c3)c3ccc(O)c(c3)-c3c(O[C@H]4O[C@H](CO)[C@@H](O)[C@H](O)[C@@H]4O)cc(O)cc3[C@@H](C(=O)O)NC2=O)O[C@H](CO)[C@@H](O)[C@@H]1O	·	·	·	·	i	·
C=CCC1CCCCC12NC(=O)N(c1ccccc1)N2 (centres undefined)	-14.1%	?	?	i	i	i
COc1ccc(-c2cn(-c3ccc(OC)cc3)c3[n+]2-c2ccccc2CC3)cc1	?	?	25.9µM*	i	?	3.66µM*
CC(Sc1cn(CCNC(=O)c2ccccc2F)c2ccccc12)c1ccccc1 (centres undefined)	?	·	·	i	?	i
CCOc1c(Cl)cc(CNc2ccc3[nH]c(=O)[nH]c3c2)cc1OC	-27.7%	·	·	i	?	i
CC(C)OCCCNC(=O)C(=O)Nc1ccc2nc3n(c(=O)c2c1)CCCCC3	-6.8%	·	·	i	?	i
CCC1CN(Cc2cn[nH]c2-c2ccc(F)cc2)Cc2cc(OC)ccc2O1 (centres undefined)	·	·	·	·	i	·
CCCc1nc(NCc2ccncc2)c2nnn(Cc3ccccc3F)c2n1	-10.6%	18.4µM*	?	?	i	i
Cc1ccc2nc3[nH]c(=O)[nH]c(=O)c3c(N)c2c1	16.8%	-5.5%	0.1%	?	i	?
O=C(NCc1nnc(SCc2ccc(C(F)(F)F)cc2)n1-c1ccccc1)C12CC3CC(CC(C3)C1)C2	-6.5%	-12.9%	-3.2%	16.4µM*	?	?
CC1=Nc2cc(C(=O)NC3CCCC3)ccc2Sc2ccc(C)cc21	-11.4%	·	·	1.3µM*	?	1.46µM*
Cc1nn2c3c(cnc2c1-c1ccc(Cl)cc1)C(=O)CC(c1ccco1)C3 (centres undefined)	1.9%	-2.4%	-0.6%	5.8µM*	i	i
O=C(Nc1nccs1)c1cc(-c2ccncc2)nc2ccccc12	-12.5%	-18.1%	2.3%	?	i	i
CCCCC(=O)/C=C/n1c(=S)oc2ccccc21	?	3.66µM*	10.3µM*	?	?	?
Cc1ccccc1OCC(=O)OCc1cc(=O)n2ccsc2n1	16.6%	·	·	i	i	i
CC(C)(Cc1ccc2ccccc2c1)NC[C@@H](O)COc1cccc(Cl)c1C#N	21.2%	·	·	·	·	·
COc1ccccc1CNc1nc(NCc2ccc3occc3c2)c2sccc2n1	?	?	16.4µM*	i	?	i
Cc1ccccc1NC(=S)N(C)Cc1cccs1	?	-4.7%	-2.7%	?	i	i
O=C1c2ccccc2OC2(C=Cc3ccccc3O2)N1Cc1ccccc1 (centres undefined)	-25.7%	18.4µM*	?	4.11µM*	i	?
CC(C)[C@H](C(=O)Nc1ccc(C(=O)NO)cc1)c1ccccc1	76.3%	·	·	·	·	·
O=c1cc(/C=C/c2ccc([N+](=O)[O-])cc2)c2ccccc2[nH]1	·	·	·	i	·	i
Cc1csc2nc(O)c(C(=O)NC3CCCCC3)c(=O)n12	2.3%	1.0%	-8.0%	20.6µM*	i	i
CN(C)S(=O)(=O)N(CC(=O)Nc1ccc(Br)cc1F)c1ccccc1	-0.7%	·	·	i	i	i
Cc1ccc2nc(Cl)c3cc(C(=O)N(CCN(C)C)Cc4ccco4)sc3c2c1	?	23.1µM*	?	?	?	?
SMILES	ATXN2 expr inh	HT1080 IDH1KD tx	HT1080NT lethal	KB-V1 MDR tox	S2 tox	KB-3-1 cytotox
CCc1ccc(NC(=S)/N=C(\N)Nc2nc(C)c3cc(CC)ccc3n2)cc1	-24.8%	10.3µM*	?	?	?	?
O=c1[nH]c(-c2ccc(C(F)(F)F)cc2)nc2c1CSCC2	13.2%	·	·	·	·	·
Cc1cccc(NC(=O)CNC(=O)Cn2ncc(Cl)c(Cl)c2=O)c1C	?	7.31µM*	25.9µM*	?	·	?
CCCCCCCCCCn1c2c(c(=N)c3c1CCC3)CCC2	?	?	1.03µM*	i	?	?
O=C(O)c1ccccc1NCCc1ccccc1	43.6%	·	·	·	i	·
Cc1ccc2c(c1)C=CC(C#N)N2C(=O)Oc1ccccc1 (centres undefined)	·	0.1%	2.2%	i	i	i
CSc1ccc(/C=C2\C=Cc3cc([N+](=O)[O-])ccc32)cc1	·	·	·	i	·	?
COc1ccc(C2c3ccc(O)cc3Oc3ncn4nc(-c5cccnc5)nc4c32)cc1OC (centres undefined)	22.8%	14.6µM*	16.4µM*	i	?	?
CCc1nc2c(sc3nc4c(cc32)COC(C)(C)C4)c(=O)n1Cc1ccco1	6.9%	13.3%[9.24 µM]	?	11.6µM*	i	?
O=C(Nc1ccc2c(c1)OCO2)N1CCN(C/C=C/c2ccccc2)CC1	-11.4%	-20.5%	-3.9%	20.6µM*	i	i
COCC1CCN(C(=O)c2cc(COc3ccc4ncccc4c3)on2)CC1	-29.1%	-14.7%	-1.9%	7.31µM*	i	?
Cc1ccc(C(=O)NCCc2cccc(Cl)c2)cc1[N+](=O)[O-]	7.3%	8.4%	-6.4%	16.4µM*	i	i
O=C(COc1ccccc1C(=O)Nc1cccnc1)Nc1ccc(Br)cc1	·	·	·	i	·	i
O=C(NC(c1ccccc1)c1ccc2ccccc2n1)C1CCN(Cc2cccc(C(F)(F)F)c2)CC1 (centres undefined)	?	14.6µM*	?	?	?	?
CCCc1nnc(NC(=O)c2ccc(S(=O)(=O)N(C)c3ccccc3OC)cc2)s1	-8.1%	-5.1%	-6.0%	14.6µM*	i	i
CCOc1ccc(C2NC(=O)c3c(COC)cc(C)nc3N2Cc2ccccc2)cc1OC (centres undefined)	1.4%	·	·	i	i	i

Source: PubChem (National Center for Advancing Translational Sciences (NCATS))
